From PubChem BioAssay
FMDV antiviral: antivirals against foot and mouth disease virus. FMDV antiviral cell-based qHTS. Potency, µM (series often up to 57.9 µM), usual class: inhibitors. 410,000 compounds, 1.2% hits. AID 1159524; calls by dose curve; tested in HEK293T cells; further: read-out not given here; nearly all actives have a fitted effect of over 45% in size
AmpC inh detg: AmpC beta-lactamase inhibition with detergent present; Potency, µM (series often up to 114 µM), most hits filed as inhibitors; P00811; AmpC hydrolysis of nitrocefin, absorbance 480 nm, 0.01% Triton; 370,000 compounds, 0.041% hits; further: nearly all actives have a fitted effect of over 25% in size
Target sequence (P00811 whole entry, looked up): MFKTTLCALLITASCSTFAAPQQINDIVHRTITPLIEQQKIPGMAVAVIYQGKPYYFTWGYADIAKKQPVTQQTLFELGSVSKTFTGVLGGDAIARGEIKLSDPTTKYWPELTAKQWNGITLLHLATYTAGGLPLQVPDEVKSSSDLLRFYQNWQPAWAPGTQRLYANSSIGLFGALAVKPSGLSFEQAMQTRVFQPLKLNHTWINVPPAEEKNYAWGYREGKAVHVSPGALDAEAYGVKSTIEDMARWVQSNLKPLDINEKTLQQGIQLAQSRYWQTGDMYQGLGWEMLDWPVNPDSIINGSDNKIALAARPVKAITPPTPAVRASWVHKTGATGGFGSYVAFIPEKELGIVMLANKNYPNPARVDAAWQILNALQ
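20 mM phosphate pH 7.0 + 0.01% (detergent screen) or 0.0001% Triton X-100; 5.3 nM AmpC reagent; cpd preinc 15 min RT; nitrocefin (800 uM stock) to start; A480 q20 s × 4 min; Activity was normalised to no-enzyme and no-compound control wells.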
HCV inh: HCV inhibition | 340,000 compounds, 3.4% hits | Potency, µM (series often up to 41.8 µM), most hits filed as inhibitors | Huh7.5.1 HCVcc-Cre infection, luciferase reporter, 44 h
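Reporter virus HCVcc-Cre (~0.5 moi) infects cells exposed to compound; seeding density 1,000 cells/well with 4 h settling beforehand. Luminescence, 15 sec read, taken 44 h post-infection following a 15 min RT substrate incubation.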
AmpC no deterg: AmpC beta-lactamase inhibition without detergent | Potency, µM (highest dose often 57.1 µM), usual class: inhibitors | AmpC nitrocefin hydrolysis, absorbance 480 nm, 0.0001% Triton | P00811 | 330,000 compounds, 0.52% hits; further: nearly all actives have a fitted effect of over 20% in size
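20 mM phosphate pH 7.0 + 0.01% (detergent screen) or 0.0001% Triton X-100; 5.3 nM AmpC reagent; cpd preinc 15 min RT; nitrocefin (800 uM stock) to start; A480 q20 s × 4 min; Activity was normalised to no-enzyme and no-compound control wells.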
HCMV inh: inhibitors of human cytomegalovirus; HFF cells, HCMV-luciferase reporter, 72 h; hits give low values; activity change, negative = inhibition, % at 57.5 µM; 410,000 compounds, 4.5% hits; in the data active means activity change below about -60%; inconclusive means no clear call, values can overlap the other calls; inactive means above about -39%
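Two compound doses tested in HFFs infected with HCMV-luciferase, MOI 1 PFU/cell, 72 h at 37C. Lysate luminescence read with OneGlo; data normalized against buffer-only and 10uM Salinomycin inhibitor controls.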
Numbers stand for hits; – = inactive; ? = inconclusive; · = no result given; [ ] = dose if it differs, or a comment. Only some compounds are listed: those with a hit (about 7.3% of all), similar ones and a draw of the others. Unless noted, the call rests on the fitted dose curve; in most records, active means well fitted curve in the direction sought with a large enough effect; inconclusive means small, poorly fitted or top-dose-only effect, or another doubt; inactive means no such curve, though single readings can be large; an effect the other way counts as inactive or inconclusive.

SMILES | FMDV antiviral | AmpC inh detg | HCV inh | AmpC no deterg | HCMV inh
CS(=O)(=O)c1ccc(Nc2nc(C(N)c3ccccc3)cs2)cc1 (centres undefined) | – | · | · | · | –
Cc1ccc(N2C(=O)N3[C@H](c4ccc(F)cc4)[C@@H]4C(=O)N(C5CCCCC5)C(=O)[C@@H]4[C@]3(Cc3ccccc3)C2=O)cc1 | – | ? | – | – | –
C=CCN1CC(O)=C(c2ccccc2)C1=N | · | – | – | – | -69
N=c1c2c(n(Cc3cccc(Cl)c3)c3c1CCC3)CCCC2 | · | – | 25µM | – | -95
O=C(NCCNc1ccnc2cc(Cl)ccc12)c1ccccc1F | ? | ? | 13µM | – | -62
Cc1ccc(NC(=O)N(Cc2ccco2)C(C)c2ccco2)cc1C (centres undefined) | – | – | – | – | –
COC(=O)C1=C(C(=O)OC)C2C=CC1C1C(OC(C)=O)C(OC(C)=O)C21 (centres undefined) | – | · | · | · | ?
Cc1cc(C)n(-c2ccc(C(=O)N3CCN(S(=O)(=O)c4cccc(Br)c4)CC3)cc2)n1 | ? | · | 7.9µM | · | -64
Cc1csc(=O)n1CCC(=O)OCC(=O)Nc1ccc(S(N)(=O)=O)cc1 | – | – | – | – | –
CNS(=O)(=O)c1cn(CC(=O)Nc2ccc(C)c(N(C)C)c2)cc1S(=O)(=O)NC | – | – | · | · | ?
CC(C)C[C@H]1COc2cccc(N3CCCCC3)c2S(=O)(=O)N1 | · | · | · | · | –
O=S(=O)(Nc1cccnc1)c1ccc(Br)c2ccccc12 | – | – | – | – | ?
COc1ccc(C)cc1NC(=O)c1cc(S(=O)(=O)N2CCC(C)CC2)cn1C | – | – | · | · | ?
CC(=O)Nc1cn(-c2ccccc2)nc1-c1ccccc1 | – | – | – | – | –
CCc1cccc(C)c1NC(=O)CN1CCN(Cc2ccccc2Cl)S1(=O)=O | – | – | · | · | –
COc1ccc(NC(=O)CCn2cnc3onc(-c4ccc(F)cc4)c3c2=O)cc1OC | 10µM | – | · | · | -71.8
Cn1c(=O)c2c(SCC(=O)NCc3ccco3)nc(CC(C)(C)C)nc2n(C)c1=O | – | ? | ? | – | ?
COc1ccc(OC)c(C2=NO[C@@](CC(=O)O)(C(=O)Nc3ccc4c(c3)OCCO4)C2)c1 | – | – | – | – | -100
CC(=O)Nc1ccc(Oc2ncccn2)cc1 | · | – | · | – | ·
CC(C)(C(=O)Nc1ccccc1)n1cc(NC(=O)c2ccc3ccccc3n2)cn1 | · | · | · | · | –
COc1cccc(-c2ncn(CCc3ccccc3OC)c2CC(C)C)c1 | · | · | · | · | -88
CC(C)(C)N=C1NN=C(c2ccc(Cl)cc2)CS1 | – | – | 10µM | ? | ?
Cc1nc([N+](=O)[O-])c(Br)n1CC(=O)c1ccc2ccccc2c1 | 22.4µM | – | 10µM | – | –
COc1ccc(Cn2c(=O)[nH]c3cc(C(=O)N4CCN(c5ccccc5OC)CC4)ccc3c2=O)cc1 | 18µM | – | 10µM | – | ·
S=C(Nc1ccc2nsnc2c1)N1CCCCCC1 | – | – | – | – | –
SMILES | FMDV antiviral | AmpC inh detg | HCV inh | AmpC no deterg | HCMV inh
CCOC(=O)C1=C(O)c2ccccc2C(=O)/C1=C\c1ccc(CC)cc1 | ? | – | ? | – | ·
O=C(OCc1ccccc1)/C(=C/c1cccc2ccccc12)NC(=O)c1ccccc1 | – | – | – | – | –
Cc1ncc2c(c1CNC(=O)c1ccc3c(c1)OCO3)CCN(C(=O)C1Cc3ccccc3O1)C2 (centres undefined) | – | · | · | · | ·
COc1ccccc1COC(=O)c1ccc(S(=O)(=O)N2CCOCC2)cc1 | – | ? | – | – | –
C[C@@H](NCCc1ccc(O)cc1)[C@@H](O)c1ccc(O)cc1 | – | · | – | · | –
S=C(Nc1ccc2nsnc2c1)NC1CCCCC1 | – | – | – | – | -62
N=c1c2c(n(Cc3ccc(Cl)cc3)c3c1CCC3)CCC2 | ? | – | ? | – | -102
Cc1ccccc1NC(=O)CSc1nnc(-c2cccs2)o1 | – | – | · | · | –
COc1ccc(-c2cc(C3CCN(c4cc(Cl)nc(N)n4)CC3)[nH]n2)cc1 | 22µM | ? | ? | – | -60
O=C(CCSCc1ccc(Cl)cc1)NC1CCCC1 | – | – | – | – | -102
O=C(c1cc2nc(-c3ccccc3)cc(-c3ccccc3)n2n1)N1CCN(C(=O)c2ccco2)CC1 | – | – | 14µM | – | –
Cc1ccc(Nc2cc(C)nn2-c2nc(C)cc(=O)[nH]2)cc1 | 3.55µM | ? | ? | – | ·
O=C(NCCS(=O)(=O)N1CCN(c2ccccc2F)CC1)c1ccc(Br)cc1 | – | – | – | – | –
Cc1cc(CSCc2ccc(Cl)cc2)no1 | – | – | – | – | ·
COc1cc(OC)cc(C(=O)NC2CC3CCC(C2)N3C)c1 (centres undefined) | – | – | – | – | –
CSc1nnc(CCNC(=O)/C=C/c2cccc(F)c2)n1-c1ccc(F)cc1 | – | · | · | · | ·
Cc1ccc(C2=NO[C@@](CC(=O)O)(C(=O)Nc3ccc4c(c3)OCCO4)C2)cc1 | – | – | – | – | –
CCCN(Cc1cccs1)C(=O)Nc1ccc(F)c(Cl)c1 | – | – | · | · | –
COc1ccccc1NS(=O)(=O)c1cccc(NC(=O)Nc2ccccc2)c1 | ? | – | ? | – | ?
COc1cc(NC(=O)C2=C(C)OCCS2)c(Cl)cc1C(=O)NCCN(C)C | – | – | ? | – | –
Cn1c(=O)c2c(SCC(=O)N3CCCc4ccccc43)nc(CC(C)(C)C)nc2n(C)c1=O | 22.4µM | ? | ? | – | ·
Cn1nnnc1Sc1ncnc2scc(-c3cccc4ccccc34)c12 | ? | · | · | – | ?
COC(=O)c1cccc(Nc2cc(C)nc(-c3ccccc3O)n2)c1 | – | – | 0.79µM | – | –
Cc1ccccc1C1(CC(=O)N2CCCCC2c2cccnc2)CC(=O)N(C2CCCC2)C1=O (centres undefined) | – | · | · | · | ·
CCOC(=O)N1CCC(NS(=O)(=O)c2cc(Br)cc3c2N(C(=O)CC)CC3)CC1 | – | ? | – | – | -105
CC(=O)Nc1ccc(NC(=O)COC(=O)c2ccc(S(=O)(=O)N(C)c3ccccc3)cc2)cc1 | – | · | – | · | -100.2
CC(C)(C)n1nnnc1C(C1CC1)N1C(=O)C(=O)c2ccccc21 (centres undefined) | · | · | · | · | -77
